Compound activity deposited in PubChem BioAssay by several laboratories.
PP1 counter – PP1-alpha phosphatase inhibitors, primary screen, counter-screen for PP5 inhibitor project, biochemical, fluorescence, OMFP substrate, single point; purified PP1alpha; AID 2235, 2010; 320,000 tested, 0.9% active; inhibition, % at 6.7 µM;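 active means inhibition above the mean inhibition of all tested compounds plus 3 SD, computed separately for each screening campaign, cut at about 15% in these data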
Calb FLC – C. albicans growth inhibition with fluconazole, primary screen, CaCi-2 strain, Alamar Blue fluorescence; C. albicans CaCi-2 (fluconazole-resistant clinical isolate) + fluconazole, 48 h; growth inhibition, % (no concentration beside the values); 300,000 tested, 0.57% active; AID 1979, 2009;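 active means growth inhibition above about 58% in most replicates, limit read from the data, passing the limit was not always enough; inconclusive means exactly half the replicates above a set limit; inactive means most replicates below a set limit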;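 further: all wells also contain fluconazole at 8 µg/ml as a sub-toxic cotreatment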
Mdm2-MdmX inh – inhibitors of human Mdm2-MdmX association, primary screen, cell-based, luminescence, split luciferase, SaOS-2, uHTS; SaOS-2 split-luciferase Mdm2/MdmX complementation; Protein Mdm4 (Homo sapiens) + E3 ubiquitin-protein ligase Mdm2 (Homo sapiens), …; AID 485346, 2010; inhibition, % at 8 µM; 330,000 tested, 3% active;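 active means inhibition of at least 50% at 8 µM in the primary screen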
Beta cell apopt – inhibitors of cytokine-induced beta cell apoptosis, primary screen, luminescence; INS-1E cytokine-induced death, ATP luminescence, 48 h; percent of positive-control rescue, neutral wells zero; protection from apoptosis, % (test concentration not listed); 300,000 tested, 0.8% active; AID 435005, 2010;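 active means Every replicate reaches about 75%, or at least half do and their mean reaches it too, limit read from the data; inconclusive means At least half of replicates reach the limit but their mean does not; inactive means Under half of replicates reach the limit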;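 further: higher means more ATP so stronger rescue from cytokine killing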
PP5 primary – PP5 phosphatase inhibitors, primary screen, biochemical, fluorescence. inhibition, % at 6.7 µM. 320,000 tested, 0.18% active. purified PP5c, OMFP substrate fluorescence. Serine/threonine-protein phosphatase 5 (Homo sapiens), P53041;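 active means inhibition above the campaign's mean inhibition across all tested compounds plus 3 SD, cut at about 9.5% in these data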
Target sequence (P53041 whole entry, looked up): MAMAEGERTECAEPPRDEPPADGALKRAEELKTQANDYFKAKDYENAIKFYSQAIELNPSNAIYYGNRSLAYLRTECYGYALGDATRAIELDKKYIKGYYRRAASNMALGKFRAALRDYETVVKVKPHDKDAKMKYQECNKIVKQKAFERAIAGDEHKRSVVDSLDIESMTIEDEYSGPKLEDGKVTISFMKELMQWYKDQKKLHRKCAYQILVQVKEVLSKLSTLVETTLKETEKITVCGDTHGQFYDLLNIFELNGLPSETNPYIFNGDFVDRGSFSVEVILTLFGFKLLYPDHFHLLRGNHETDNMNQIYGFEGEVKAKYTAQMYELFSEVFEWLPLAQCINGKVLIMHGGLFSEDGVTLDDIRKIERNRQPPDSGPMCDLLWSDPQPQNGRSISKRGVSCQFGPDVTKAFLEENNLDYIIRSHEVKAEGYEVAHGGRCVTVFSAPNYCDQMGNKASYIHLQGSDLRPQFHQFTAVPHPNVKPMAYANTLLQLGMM
CSC inhib – cancer stem cell viability inhibitors, primary screen, luminescence; cancer stem cell-like cells viability; inhibition, % at 7.5 µM; 300,000 tested, 1.1% active; in the data active means inhibition above about 75%; inconclusive means no clear call, values can overlap the other calls; tested in HMLE shEcad cells
PP5 inh confirm – PP5 phosphatase inhibitors, confirmation, biochemical, fluorescence, human; shares compounds with PP5 primary; Purified PP5, fluorogenic phosphatase substrate; inhibition, % at 6.7 µM; 460 tested, 22% active; AID 2331, 2010; in the data active means inhibition above about 9.5%
PP1 counter 3x – PP1 phosphatase inhibitors, counter-screen for PP5 inhibitor project, biochemical, fluorescence, triplicate. shares compounds with PP5 primary. PP1 enzyme, fluorescent phosphatase substrate. inhibition, % at 6.7 µM. 460 tested, 4% active. AID 2355, 2010; in the data active means inhibition above about 16%
PP1 confirm – PP1 phosphatase inhibitors, confirmation, biochemical, fluorescence, OMFP substrate, triplicate; shares compounds with PP1 counter; purified PP1alpha; inhibition, % at 6.7 µM; 1,900 tested, 52% active; AID 2358, 2010;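 active means mean PP1 inhibition above a set limit taken from the earlier primary screen, cut at about 15% in these data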
PP5 inh counter – PP5 phosphatase inhibition by PP1 hits, confirmation, counter-screen for PP1 inhibitor project, biochemical, fluorescence, triplicate | AID 2360, 2010 | inhibition, % at 6.7 µM | shares compounds with PP1 counter | purified PP5c, OMFP fluorescence | 1,900 tested, 4% active;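 active means mean PP5 inhibition over triplicate wells above about 9.5% taken from the earlier PP1 screen, limit read from the data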
Mdm2 MdmX conf – Mdm2-MdmX complex disruptors, retested hits, confirmation, luminescence, single concentration; shares compounds with Mdm2-MdmX inh; Mdm2-MdmX binding, luminescent assay; inhibition, % at 8 µM; 10,000 tested, 55% active; AID 489028, 2010; in the data active means inhibition above about 40%
FLuc counter – full-length luciferase signal inhibition, confirmation, counter-screen for Mdm2/MdmX interaction inhibitor project, cell-based, single concentration, SaOS-2; shares compounds with Mdm2-MdmX inh; SaOS-2 full-length luciferase counterscreen, luminescence; inhibition, % at 8 µM; 6,200 tested, 77% active; AID 504607, 2011;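 active means mean inhibition at 8 µM reaching about 37%, which flags the compound as non-specific, limit read from the data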;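 further: p53-null SaOS-2 cells with luciferase driven by a doxycycline-inducible promoter; compound on cells about two nights before reading with doxycycline added after day one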
Large screens that a line does not name were inactive (follow-up assays come after a bar, where shown). In the library only some 4.9% were active in any assay of this set; here they are far more common.

CC(C)C[C@H](NC(=O)c1nc[nH]c1C(=O)N[C@@H](CCCCNC(=O)OC(C)(C)C)C(=O)OC(C)(C)C)C(=O)OC(C)(C)C	Mdm2-MdmX inh 73, PP5 primary 14 | PP5 inh confirm inactive | PP1 counter 3x inactive | Mdm2 MdmX conf inactive
O=C(CN1C(=O)S/C(=C\c2ccc(F)cc2)C1=O)Nc1cccc(S(=O)(=O)NCc2ccco2)c1	none
CCN(Cc1ccccc1)S(=O)(=O)c1ccc(C(=O)Nc2nnc(-c3ccccc3OC)o2)cc1	PP1 counter 30, Calb FLC 83 | PP1 confirm 30 | PP5 inh counter inactive
O=C(NNC(=S)Nc1ccc(Cl)c(Cl)c1)c1ccccn1	PP1 counter 21, Calb FLC 102, Mdm2-MdmX inh 79, Beta cell apopt 78, CSC inhib 109 | PP1 confirm 24 | PP5 inh counter inactive | Mdm2 MdmX conf 84 | FLuc counter 48
CC(C)C(=O)NC(c1ccccc1)c1cc([N+](=O)[O-])c2cccnc2c1O (configuration not stated)	PP1 counter 29, Mdm2-MdmX inh 81, Beta cell apopt 91, CSC inhib 147 | PP1 confirm inactive | PP5 inh counter 11 | Mdm2 MdmX conf 72 | FLuc counter 42
COc1ccc(N2CC(C(=O)N3CCN(c4ccccc4F)CC3)CC2=O)cc1 (configuration not stated)	Beta cell apopt inconclusive (no result: CSC inhib)
NC(=O)C1CC(=O)N(CCc2ccc(F)cc2)C1 (configuration not stated)	none
CCOC(=O)c1cnc(-n2nc(C)cc2C)nc1NC1CCCCC1	PP1 counter 55, Mdm2-MdmX inh 86 (no result: Beta cell apopt) | PP1 confirm 54 | PP5 inh counter inactive | Mdm2 MdmX conf 92 | FLuc counter inactive
N#Cc1ccc(C23CC4(C2)[C@H](CN(P(=O)(c2ccccc2)c2ccccc2)[C@@H]4c2ccccc2)C3c2ccc(Cl)nc2)cc1 (some centres not stated)	PP1 counter 18, Mdm2-MdmX inh 56 | PP1 confirm inactive | PP5 inh counter inactive | Mdm2 MdmX conf inactive | FLuc counter 54
CC(C)C[C@H](NC(=O)c1[nH]cnc1C(=O)Nc1ccccc1)C(=O)OC(C)(C)C	Mdm2-MdmX inh 57, PP5 primary 9.8 | PP5 inh confirm inactive | PP1 counter 3x inactive | Mdm2 MdmX conf inactive
Cc1cc(-c2nnnn2-c2ccc(F)cc2)no1	none (no result: Beta cell apopt)
COc1ccc(C(=O)/C=C/C(=O)N(CC(=O)NC2CCCCC2)Cc2ccccc2)c(O)c1	none (no result: PP1 counter, Mdm2-MdmX inh, Beta cell apopt, PP5 primary, CSC inhib)
Cn1c(CCC(=O)Nc2cc(S(C)(=O)=O)ccc2Cl)nc2cc(S(=O)(=O)N3CCOCC3)ccc21	none
O=C1C=C(c2ccc(-c3ccccc3)cc2)C[C@@H](c2ccc(Cl)cc2)C1	none (no result: Calb FLC)
O=C(CCS(=O)(=O)c1ccccc1)Nc1nc(-c2ccccn2)cs1	PP1 counter 27, Mdm2-MdmX inh 70 | PP1 confirm 37 | PP5 inh counter inactive | Mdm2 MdmX conf inactive | FLuc counter 48
COc1ccc(C(=O)CCN2CCCCCC2)cc1	none
Cc1cc(N2CCN(C(c3ccccc3)c3ccccc3)CC2)n2ncnc2n1	none (no result: Beta cell apopt)
Cc1cccc(C(=O)N2CCN(S(=O)(=O)N3CCCCCC3)CC2)c1	none (no result: CSC inhib)
COc1cccc(-n2c(SCC(=O)NCC3CCCO3)nc3c(c2=O)SCC3)c1 (configuration not stated)	none (no result: Beta cell apopt)
Cc1nn(Cc2ccc(Cl)cc2)c(C)c1NC(=O)c1cc(C(C)C)on1	none
COc1ccc(NC(=O)Cc2nnc(SCC(=O)Nc3nccs3)n2C)cc1	none
CCCc1cc(=O)[nH]c(SCC(=O)Nc2ccc([N+](=O)[O-])cc2C#N)n1	none
COc1ccc(-c2noc(N3CCC(C(=O)NCCCN4CCCC(C)C4)CC3)n2)cc1 (configuration not stated)	none
O=C(O)CCNS(=O)(=O)c1ccc2c(c1)OCCCO2	none
CC1CN(C(=O)c2cc3c(=O)n4ccccc4nc3n2C)CC(C)O1 (configuration not stated)	Calb FLC inconclusive
CCC(=O)Nc1ccc(C(=O)NNC(=O)c2cccc(C)c2)cc1	none
COc1ccc(OCc2nnc(SCC(=O)Nc3ccccc3F)o2)cc1	none
O=C(C1CCCCC1)N1CCN=C1SCc1cccc([N+](=O)[O-])c1	none
Cc1[nH]c2ccccc2c1C(C#N)(C#N)C1C(=O)c2ccccc2C1=O	Mdm2-MdmX inh 61, PP5 primary 21 | PP5 inh confirm inactive | PP1 counter 3x inactive | Mdm2 MdmX conf 43 | FLuc counter inactive
COc1ccc(C(NC(=O)c2cccnc2)c2cc(Cl)c3cccnc3c2O)cc1OC (configuration not stated)	PP1 counter 34, Mdm2-MdmX inh 75, Beta cell apopt 91 (no result: CSC inhib) | PP1 confirm 22 | PP5 inh counter inactive | Mdm2 MdmX conf 78 | FLuc counter inactive
COc1ccc2c(c1)O[C@H](c1ccc3c(c1)OCO3)[C@@H](OC(=O)N[C@H]1CCCc3ccccc31)C2=O	none (no result: Calb FLC)
CC1=C(C(=O)Nc2ccccc2)C(c2ccc(C)cc2)N=C(Nc2nc3ccccc3o2)N1 (configuration not stated)	PP1 counter 23 | PP1 confirm 25 | PP5 inh counter inactive
CCc1ccccc1NC(=O)Cn1nnc(C(=O)NCc2cccs2)c1N	none
Cc1ccc2[nH]c(=O)c(-c3nc4cc(C)ccn4c3NCc3ccco3)cc2c1	PP1 counter 18 | PP1 confirm 21 | PP5 inh counter inactive
CC(Oc1ccc(F)cc1)C(=O)Nc1nc(-c2ccccn2)cs1 (configuration not stated)	PP1 counter 21, Mdm2-MdmX inh 77 | PP1 confirm 32 | PP5 inh counter inactive | Mdm2 MdmX conf 84 | FLuc counter inactive
O=C(CSc1ccc2nnc(-c3ccc(Cl)cc3)n2n1)N1CCCc2ccccc21	PP1 counter 24, Mdm2-MdmX inh 84 | PP1 confirm inactive | PP5 inh counter inactive | Mdm2 MdmX conf inactive | FLuc counter 90
